Hits are enriched below; roughly 10% of the tested compounds scored in any of these assays.
BAZ2B block: blocks human BAZ2B; Q9UIF8; AlphaScreen BAZ2B-H3K14Ac peptide displacement; Potency, µM (doses to about 114 µM), without a hit: at the highest dose activity change, negative = inhibition, most hits filed as inhibitors; hit rate 4.4% among 360,000; AID 504333; also: % is scaled to controls: 0 for no effect and ±100 for the full control effect; nearly all actives have a fitted effect of over 60% in size
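Multi-concentration screen (max 110 uM) measuring displacement of acetylated histone H3 peptide from BAZ2B by AlphaScreen, using 50 nM protein, 50 nM peptide and 10 ug/mL streptavidin donor plus Ni-chelate acceptor beads.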
GLS inhibitor: glutaminase GLS (human) inhibition; O94925; GLS enzymatic activity, qHTS titration; hit rate 0.21% among 410,000; Potency, µM (highest dose often 45.5 µM), for the others: top-dose activity change, negative = inhibition, most hits filed as inhibitors; also: % is scaled to controls: 0 for no effect and ±100 for the full control effect
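hKGA in 45 mM KH2PO4 pH 8.2, 0.02% Tween-20 with pin-transferred compounds; 1 mM L-glutamine (stock) plus glutamate oxidase/HRP/Amplex Red coupling added. Fluorescence read initially and after 30 min at RT.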
G9a block: blocks human histone lysine methyltransferase G9a; Q96KQ7; G9a H3K9 monomethylation, AlphaScreen, 2 h; Potency, µM (doses to about 102 µM), for the others: top-dose activity, negative = inhibition, hits mostly inhibitors; hit rate 8.8% among 350,000; AID 504332; also: % is scaled to controls: 0 for no effect and ±100 for the full control effect; nearly all actives have a fitted effect of over 75% in size
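Enzyme 20 nM + cpd, 15 min RT; add b-H3K9 pep 500 nM / SAM 20 uM; 2 h RT; anti-H3K9me1 Ab 0.5 ug/mL + SA donor / anti-rabbit acceptor beads 20 ug/mL each, 10 min; AlphaScreen read.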
HP1b chromo inh: blocks HP1-beta chromodomain binding to methylated histone tails | Potency, µM (highest dose often 114 µM), without a hit: top-dose activity change, negative = inhibition, most hits filed as inhibitors | AlphaScreen HP1-beta / biotin-H3K9me3 peptide binding | hit rate 0.56% among 390,000 | P83916 | AID 540317; also: nearly all actives have a fitted effect of over 70% in size
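HP1-beta protein (50 nM final) preincubated 30 min at room temperature with biotinylated H3(1-18)K9me3 peptide (50 nM) in PBS pH 7.4, 0.01% Tween-20, then compound added for 30 min. AlphaScreen streptavidin donor/nickel chelate acceptor beads (10 ug/mL final), 30 min dark, luminescence read.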
JMJD2A Tudor inh: inhibitors of human JMJD2A Tudor domain; AlphaScreen JMJD2A-Tudor / H3K4me3 peptide binding; Potency, µM (highest dose often 114 µM), without a hit: top-dose activity change, negative = inhibition, actives largely listed as inhibitors; hit rate 4.4% among 390,000; also: % is scaled to controls: 0 for no effect and ±100 for the full control effect; nearly all actives have a fitted effect of over 50% in size
An asterisk follows results filed as active; ? = inconclusive; nt = not tested or not shown; [ ] = another dose, or the depositor's remark. Calls follow the shape of the dose curve; as a rule, active = well fitted curve in the direction sought with a large enough effect; inconclusive = small, poorly fitted or top-dose-only effect, or another doubt; inactive = no such curve, though single readings can be large; an effect the other way counts as inactive or inconclusive. Potency is read from the fitted curve at half-maximal effect.

SMILES | BAZ2B block | GLS inhibitor | G9a block | HP1b chromo inh | JMJD2A Tudor inh
Cc1ccc(C(=O)c2c(N)c(C(=O)Nc3cccc(C(F)(F)F)c3)c3ccccn23)cc1 | 27% | -6% | 59%[59 µM] | 78% | -9%
OCC1OC(n2cnc3c(NCc4ccccc4O)ncnc32)C(O)C1O (stereo unspecified) | nt | -3% | nt | 41% | -1%
COc1ccc(C)cc1NC(=O)c1ccc2c(c1)N(Cc1cccc(Cl)c1)C(=O)c1ccccc1S2=O (stereo unspecified) | -10% | 2% | -37%[59 µM] | 5% | ?
CN1C[C@@H]2[C@@H]3C(=O)N(C)C(=O)[C@@H]3[C@](Cc3ccccc3)(C1=O)N2C(=O)c1ccccc1 | nt | -2% | nt | 31% | -20%
CC(C)CCNC(=O)CN1C(=O)c2cccnc2Oc2ccccc21 | 5% | 1% | 8%[59 µM] | 4% | -14%
Cc1ccc(Cl)cc1N1CCN(C(=O)CCCn2c(=O)[nH]c3ccc(Br)cc3c2=O)CC1 | -12% | 4% | -28%[59 µM] | 14% | -23%
O=C(Nc1ccc2c(c1)OCCO2)c1coc2ccccc2c1=O | 9% | -2% | 8%[59 µM] | 62% | 28µM*
CCC(CO)Oc1cc(NCc2ccc(Cl)cc2Cl)c2ncn(C(C)C)c2c1 (stereo unspecified) | nt | 31% | nt | -18% | 40µM*
O=C(CSc1ccc(-c2ccco2)nn1)N1CCCC1 | -3% | 13% | ? | 43% | -25%
CC(C)n1[nH]c2ccccc2c1=O | nt | -23% | nt | nt | nt
CS(=O)(=O)c1ccccc1C(=O)Nc1cc2c(cc1C(=O)O)OCCCO2 | 3% | 0% | 50µM* | 20%[57 µM] | -30%
C/C(=N\NC(=O)c1ccc(Br)cc1)C1C(=O)c2ccccc2C1=O | ? | 23% | -49%[59 µM] | -1% | ?
O=S1(=O)C=C(SCc2ccc(Cl)c(Cl)c2)Nc2ccccc21 | -4% | 8% | ? | 12% | -33%
CC(OCC(O)CN(C)CCOc1ccccc1)c1ccc(Cl)cc1 (stereo unspecified) | ? | 0% | ? | ? | 3.5µM*
O=C(NCCO)c1cc2cc(Cl)cc(Cl)c2oc1=O | -25% | ? | 3.2µM* | ? | -24%
CC(O)c1cccc(N=Cc2ccc3ccccc3c2O)c1 (stereo unspecified) | ? | 45% | 1.8µM* | 0% | ?
O=C(O)c1ccc(-c2noc(-c3ccccc3F)n2)cc1 | nt | -3% | nt | 24% | -5%
CCn1c(O)c(C=Nc2ccccc2)n(-c2ccccc2)c1=S | 12% | -14% | 7.9µM* | 1% | 11%[11.4 µM]
COc1ccc(-n2c(/C=C/c3cccc4ccccc34)nc3ccccc3c2=O)cc1Cl | -2% | 0% | -3%[59 µM] | 40% | -6%
N#Cc1cccc(NC(=O)C2CCN(c3cnccn3)CC2)c1 | 5% | 1% | -5%[59 µM] | 35% | -15%
O=C(c1ccc(=O)[nH]n1)N1CCN(S(=O)(=O)c2ccc(C(F)(F)F)cc2)CC1 | 3% | -6% | 4%[12.7 µM] | 31% | -5%
Cc1oc(-c2cccc3ccccc23)nc1CN1CCN(c2ncnc3ccccc23)CC1 | ? | 3% | 45µM* | ? | ?
CC(=O)c1ccc(C2CC34CN(Cc5cccc(Cl)c5)S(=O)(=O)C3CC2O4)cc1 (stereo unspecified) | nt | nt | nt | 59% | -22%
COc1cccc(CNCC(=O)NC(=O)NC2CCCC2)c1 | nt | -14% | nt | ? | 22µM*
CC(=O)c1ccc(C2CC34CNS(=O)(=O)C3CC2O4)cc1 (stereo unspecified) | nt | nt | nt | -23% | 79µM*
SMILES | BAZ2B block | GLS inhibitor | G9a block | HP1b chromo inh | JMJD2A Tudor inh
COc1ccc(N2C(=O)C(Cl)=C(Oc3cccc(OC)c3)C2=O)cc1 | 45µM* | ? | 6.3µM* | ? | ?
CCOC(=O)CN1C(=O)S/C(=C/c2cccc([N+](=O)[O-])c2O)C1=O | ? | 7% | 35µM* | ? | -11%[11.4 µM]
C=C(C)Cn1c2ccc(NC(=O)NCc3ccc(F)cc3)cc2c(=O)n1C | nt | -1% | nt | nt | nt
CCOC(=O)c1ccccc1NC(=O)c1ccc2nccnc2c1 | nt | -3% | -27% | -11% | 50µM*
CN(C)c1ccc(NC(=O)COC(=O)CNC(=O)c2cccs2)cc1 | ? | 39% | -10%[12.7 µM] | -1% | ?
CCOC(=O)Cc1csc(-n2sc3ccccc3c2=O)n1 | 5µM* | ? | 1.1µM* | ? | 18µM*
N#Cc1ccc(NS(=O)(=O)c2ccc3c(c2)CCC(=O)N3)cc1 | nt | nt | nt | nt | 79µM*
Cc1c(C(=O)NCc2ccco2)oc2ccc(Br)cc12 | ? | -13% | ? | 10% | -10%
CCOC(=O)[C@]12CCC=C1N(Cc1ccc(Cl)cc1Cl)C(=O)[C@H](CC(=O)N1CCC(c3ccccc3)CC1)C2 | nt | 0% | nt | nt | nt
CCn1c(SCC(=O)N/N=C/c2ccc(C)o2)nnc1-c1ccc(C)cc1 | -3% | 11% | 45µM* | 33% | ?
COC(=O)C1=C(NC(=O)c2cccs2)CCS1 | -3% | nt | 52%[12.7 µM] | nt | nt
CN(C)CCNS(=O)(=O)c1ccc(N2CCc3ccccc32)c([N+](=O)[O-])c1 | ? | 21% | 50µM* | ? | ?
CCOc1ccc(CCn2c3c(c(=O)[nH]c2=O)C(NC(=O)c2ccccc2)(C(F)(F)F)C(=O)N3)cc1OCC (stereo unspecified) | -15% | 1% | 2%[59 µM] | 42% | -13%
O=C(O)c1ccccc1C(=O)NCCCCCCNC(=O)c1ccccc1C(=O)O | -25% | 3% | ? | 34% | -6%
O=C(Cc1cccs1)NNC(=S)NC(=O)c1ccc(F)c(F)c1 | 4% | -6% | ? | 16% | -2%
O=C1NC(=S)SC1=Cc1ccccc1C(=O)O | nt | 50% | nt | nt | nt
COc1ccc(CNC(=O)c2cccc(-c3ccc(C)c4ccccc34)n2)cc1 | -21% | -6% | ? | 41% | -2%
CC1CCCCN1C(=O)Cn1c(=O)n(-c2ccc(Cl)cc2)c(=O)c2c3c(sc21)CCC3 (stereo unspecified) | -6% | -2% | 6%[59 µM] | 12% | -20%
CC1Sc2ccc(C(=O)O)cc2NC1=O (stereo unspecified) | -7% | 12% | -42% | 27% | -9%[57.1 µM]
Cc1ccc(CSc2oc(-c3ccco3)nc2S(=O)(=O)c2ccc(C)cc2)cc1 | -14% | -4% | -33%[59 µM] | 11% | -20%
CCCCCOc1ccc(C2C(C(=O)c3ccc(C)o3)=C(O)C(=O)N2c2cc(C)on2)cc1 (stereo unspecified) | -20% | 1% | 45µM* | 16% | ?
Cc1nnsc1-c1nc2ccccc2[nH]1 | nt | 6% | 28µM* | 61% | -2%
Nc1ccccc1SC(CC(=O)c1ccccc1)c1ccc([N+](=O)[O-])cc1 (stereo unspecified) | nt | 1% | nt | nt | nt
O=C(COC(=O)c1ccc([N+](=O)[O-])s1)NCc1ccccc1 | 0% | -8% | ? | 23% | -1%
CC1(C)CC(=O)C2=C(C1)NC1=C(C(=O)c3ccccc31)C2c1ccc(Cl)cc1 (stereo unspecified) | 11µM* | -2% | ? | ? | 16µM*
O=C(N/N=C/c1cc(Cl)cc([N+](=O)[O-])c1O)C1CC1 | -31% | 1% | ? | 3% | -30%
